In PubChem BioAssay (NCATS):
Records with an inconclusive call do not appear. The source made the active and inactive calls. The call rests on the fitted dose curve; in most records, active means well fitted curve in either direction with a large enough effect (not every such curve was filed as active); inconclusive means small, poorly fitted or top-dose-only effect, or another doubt; inactive means flat fitted curve, though single readings scatter.

Assay: AP1 Signaling Pathway (AID 357)
Conditions: ME-180 (cervical carcinoma) AP-1-bla reporter, EGF-induced, beta-lactamase ratio, 5 h; at 17.2 µM (top of the series) unless noted
Method in brief: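 Read-out was the 460nm/530nm emission ratio (excitation 405nm) after CCF4 loading for 2.5 hours at room temperature. Cells carried an AP-1-driven beta-lactamase reporter, were stimulated with EC50 EGF plus compound for 5 hours, and AC50 values came from titrations.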
On the % scale 0 is the no-effect control and ±100 the full control effect.

Activity change, negative = inhibition, inactive:
CCCOc1ccc(/C(O)=C2/C(=O)C(=O)N(CCCN3CCOCC3)C2c2ccncc2)cc1 (stereo not given) -5.76%
O=C(O)C1CC(=O)N(Cc2cccs2)C1 (stereo not given) -0.708%
Cn1nnnc1-c1cc(Br)ccc1NC(=O)c1ccccc1 28.6%
COCCOC(=O)C1=C(C)OC(N)=C(C#N)C1c1ccco1 (stereo not given) 0.22%
CC1(C)Cc2nc(N)c(C(=O)NCCO)cc2CO1 8.22%
O=C1CC(c2ccccc2)n2nc(N3C(=O)c4ccccc4C3=O)nc2N1 (stereo not given) 0.103%
O=C(NCCC1=CCCCC1)c1ccc(=O)oc1 -16%
FC(F)(F)c1cccc(-n2cccc2/C=N/n2cnnc2)c1 8.38%
COc1cccc(-c2nn3c(-c4ccco4)nnc3s2)c1 -16%
COc1cccc(NC(=O)c2cc(C(=O)Nc3cccc(OC)c3)n(C)n2)c1 -12.7%
C(=N\n1cnnc1)/c1cccnc1 -4.05%
CCSc1nc(N)c2c3c(sc2n1)CCC3 -12.5%
N#Cc1cccc(-n2c(-c3ccccc3)nnc2-c2ccccc2)c1C#N 4.78%
C=CCNc1nc(-c2cccc(OC)c2O)nc2ccccc12 20.2%
Cc1cc(NC(=O)CSc2nc(-c3cccnc3)ccc2C#N)no1 -14.4%
CC(=O)N1CCC2(CC1)C(C#N)=C(N)Oc1n[nH]c(C(F)(F)F)c12 8.06%
OCCOCCNc1ncnc2c1cnn2-c1ccc(Cl)cc1 9.08%
CCC(NC(=O)Nc1cc(OC)c(OC)c(OC)c1)(C(F)(F)F)C(F)(F)F -13.9%
CC(C)Cc1nc(NCCN2CCOCC2)c(C#N)c2c1COC(C)(C)C2 -8.99%
COc1cc(C2C(C(=O)c3sc(C)nc3C)=C(O)C(=O)N2CCN(C)C)cc(OC)c1OC (stereo not given) -0.396%
Cc1c(Cl)cccc1N1C(=O)C2ON(c3ccccc3)C(c3cccnc3)C2C1=O (stereo not given) 4.21%
CC(=O)NC(=O)Nc1sc(=S)n(C)c1C -0.255%
CCOc1ccc(C2CC(c3ccccc3)Nc3nc(N)nn32)cc1 (stereo not given) -4.28%
CCOCc1nc(N)[nH]c(=O)c1Cc1ccc(OC(C)C)cc1 1.48%
Cc1cc(O)ccc1-c1cnc2ccccc2n1 5.77%
C/C(=N\O)c1c(C)c2ccccc2n1C 2.06%
CCCOc1cccc(C2/C(=C(/O)c3ccc(F)cc3)C(=O)C(=O)N2CCN(C)C)c1 (stereo not given) 3.27%
COC(=O)C1=C(C)N=C2SC(C)C(=O)N2C1c1ccc(C(=O)OC)cc1 (stereo not given) -9.79%
CCOC(=O)c1[nH]c2ccc(C)cc2c1N -6%
c1coc(-c2nnc3sc(C4CCCCC4)nn23)c1 -14.7%
Cc1c(N2C(=O)SC(CC(=O)O)C2=O)c(=O)n(-c2ccccc2)n1C (stereo not given) -20.4%
COC(=O)c1[nH]c(C)c(/C(O)=C2\C(=O)C(=O)N(CCN3CCOCC3)C2c2cccnc2)c1C (stereo not given) 0.561%
C[N+](C)(C)CCOP(=O)([O-])OC[C@H](O)CO 9.55%
CC(=O)Nc1ccc(Oc2ccc3nc(C)[nH]c3c2)cc1 -4.84%
CN=c1sc2ccccc2n1CC(O)COc1ccccc1 (stereo not given) -17.6%
COc1ccccc1C1/C(=C(/O)c2ccc(C)cc2)C(=O)C(=O)N1Cc1ccco1 (stereo not given) 12.8%
COC(=O)c1cc(Br)c(=O)n(-c2nccs2)c1 1.9%
Cc1cc(/C=N/n2cnnc2)c(C)n1-c1ccc2c(c1)OCO2 9.26%
S=C(N=Nc1ccccc1)NNc1ccccc1 7.8%
CCO/C(C)=N/n1c2nc3ccccc3nc2c2c(=O)n(CC(C)C)c(C)nc21 -19.8%
